# Source: PubChem
# This is a sample that favours compounds with a hit; in the whole collection about 0.97% have one here.
# CIT2-GFP yeast: yeast TOR pathway CIT2-GFP modulation; S. cerevisiae CIT2-GFP strain, flow cytometry, 3 h; 100 means same as DMSO wells; GFP response vs DMSO, % at 10 µM; actives 0.065% (n = 320,000); AID 2029;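 active means GFP response relative to DMSO above a set limit, near the screen mean plus 3 SD, cut at about 150% in these data; inconclusive means Fewer than 70 cells measured for a yeast strain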;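 further: ratio of well median GFP fluorescence to mean of DMSO wells on the plate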
# GASC-1 inh: human JMJD2C demethylase inhibition | Q9H3R0 | GST-JMJD2C(1-420) H3K9me3 demethylation, DELFIA europium | inhibition, % at 2.35 µM | actives 0.069% (n = 330,000);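 active means more than half of a compound's replicate wells show inhibition beyond 50%, single wells judged on their own value; inconclusive means some, but no more than half, of replicates pass 50% inhibition; inactive means no replicate passes 50% inhibition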;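 further: signal counts dimethyl H3K9 product captured on neutravidin plate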
# Target sequence (Q9H3R0 1-420 limits assumed): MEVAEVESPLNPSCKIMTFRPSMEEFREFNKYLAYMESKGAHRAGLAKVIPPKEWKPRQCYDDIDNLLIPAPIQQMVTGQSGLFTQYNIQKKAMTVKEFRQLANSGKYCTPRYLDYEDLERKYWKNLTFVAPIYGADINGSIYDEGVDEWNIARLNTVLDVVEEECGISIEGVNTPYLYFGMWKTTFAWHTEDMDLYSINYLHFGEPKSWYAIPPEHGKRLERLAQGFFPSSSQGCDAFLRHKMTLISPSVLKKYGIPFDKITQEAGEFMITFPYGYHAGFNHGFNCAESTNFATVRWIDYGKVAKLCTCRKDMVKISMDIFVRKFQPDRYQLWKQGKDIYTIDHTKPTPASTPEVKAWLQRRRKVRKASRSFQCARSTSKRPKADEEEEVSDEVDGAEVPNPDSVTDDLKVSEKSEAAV
# LAP4-GFP MLPCN: alters LAP4-GFP fluorescence in TOR pathway yeast screen; S. cerevisiae LAP4-GFP multiplex, flow cytometry GFP, 3 h; median GFP as percent of DMSO wells; GFP response vs DMSO, % at 10 µM; actives 0.34% (n = 320,000); AID 2023;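 active means GFP response vs DMSO above a set limit, about the screen mean plus 3 SD, cut at about 150% in these data; inconclusive means under 70 cell events counted for the yeast strain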
# MEP2-GFP yeast: yeast TOR pathway MEP2-GFP modulation | S. cerevisiae MEP2-GFP strain, flow cytometry GFP, 3 h; 100% = DMSO control level | GFP response vs DMSO, % at 10 µM | actives 0.51% (n = 330,000) | AID 2016;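 active means GFP response versus DMSO above a set limit, roughly screen mean plus 3 SD, cut at about 180% in these data; inconclusive means fewer than 70 cells counted for a yeast strain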;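 further: median GFP fluorescence of the barcode-gated MEP2-GFP cells per well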
# RPL19A-GFP yeast: yeast TOR pathway RPL19A-GFP modulation; actives 0.3% (n = 330,000); percent response vs DMSO, % at 10 µM; S. cerevisiae RPL19A-GFP strain, flow cytometry, 3 h; stronger effect = lower value;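 active means percent response vs DMSO below 50%; inconclusive means fewer than 70 events counted for the yeast strain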;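 further: median channel GFP fluorescence of the barcoded RPL19A-GFP strain; lower means less RPL19A-GFP as with rapamycin TOR inhibition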
# AGP1 TOR yeast: modulators of TOR pathway AGP1-GFP in S. cerevisiae | actives 0.02% (n = 320,000) | GFP response vs DMSO, % at 10 µM | S. cerevisiae AGP1-GFP multiplex flow cytometry, 3 h; GFP as percent of DMSO wells;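 active means GFP response relative to DMSO above a set limit, near screen average plus 3 SD, cut at about 150% in these data; inconclusive means fewer than 70 cells counted for the yeast strain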;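 further: median GFP channel fluorescence of the gated AGP1 strain per well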
# Hits are given with their value; 0 = inactive; ? = inconclusive; - = not tested or not shown; [ ] = remark or other dose.
SMILES,CIT2-GFP yeast,GASC-1 inh,LAP4-GFP MLPCN,MEP2-GFP yeast,RPL19A-GFP yeast,AGP1 TOR yeast
Cc1cccc(OCC(=O)NNC(=O)c2cc3ccccc3oc2=O)c1,?,0,0,210.7[may fluoresce violet],0,0
CN(C)CCNC(=O)c1coc(=O)c(Br)c1,?,0,0,532[may fluoresce violet],17[may fluoresce violet],?
Cn1c(SCCN2CCCC2)nnc1C1CCN(S(=O)(=O)c2cccc(F)c2)CC1,0,0,0,0,0,0
CCOC(=O)C1=C(C)NC(=O)NC1c1c(C)nn(-c2ccccc2)c1Cl (centres undefined),0,60,0,0,0,0
Cc1ccc(S(=O)(=O)Nc2cc(Cl)c(O)c3ncccc23)cc1,0,0,154.0,0,0,0
Cc1ccccc1NC(=O)NC1(C(=O)N2CCN(C)CC2)CCCCC1,?,0,0,282[may fluoresce violet],45[may fluoresce violet],?
COc1ccccc1CNC(=O)c1ccccc1NC(=O)C1=C(C)OCCS1,0,0,0,0,0,0
CC(C)(C)c1ccc(C(=O)OCc2c(-c3ccccc3)ncc3ccccc23)cc1,0,0,0,0,0,0
CCCCC1CCc2[nH]nc(C(=O)O)c2C1 (centres undefined),0,0,0,0,0,0
O=C1C=C(NCc2ccc3c(c2)OCO3)CC(c2ccccc2)C1 (centres undefined),0,61,0,0,0,0
Cc1noc(C)c1COc1cccc(C(=O)OC(C)C#N)c1 (centres undefined),?,0,0,307[may fluoresce violet],20[may fluoresce violet],0
CCN(CC)c1ccc2cc(-c3nnc(-c4ccccc4)o3)c(=O)oc2c1,0,0,0,0,0,0
NCCC1CCCC(CCN)N1 (centres undefined),0,0,454[may fluoresce red],0,?,0
CC1(C)C(N(O)C(=O)Nc2ccc(Cl)cc2)N(c2ccc(Cl)cc2)C(=O)N1CC(=O)NN (centres undefined),?,0,0,269[may fluoresce violet],0,0
N/C(=N\OC(=O)c1ccc(Cl)cc1)c1ccc(Cl)cc1,0,0,0,0,0,0
Cc1cccc(C(=O)N2N=C(c3ccc(NS(C)(=O)=O)cc3)CC2c2cccs2)c1 (centres undefined),?,0,0,352[may fluoresce violet],35[may fluoresce violet],?
COC(=O)c1cc(S(=O)(=O)NCCN2CCOCC2)cn1C,0,0,0,0,0,0
CCN(C[C@H]1N[C@@](CC)(C(=O)OC)[C@H]2C(=O)N(C)C(=O)[C@@H]12)C(=O)Nc1ccc(C)cc1,0,0,0,0,0,0
NC1=NC(=O)C(CC(=O)c2ccc(Cl)cc2)S1 (centres undefined),0,0,0,183,0,0
O=C1ON=C(c2ccccc2)/C1=C/c1ccc(O)cc1,0,0,0,0,0,0
O=C(NCCCN1CCCC1)Nc1ccc(F)cc1,0,0,0,0,0,0
CC1(C)CC(=O)/C(=C(\O)c2ccccc2)C(=NCCO)C1,?,0,0,205.6[may fluoresce violet],37.8[may fluoresce violet],0
O=C(c1cc2nc(-c3ccc(F)cc3)cc(C(F)(F)F)n2n1)N1CCOCC1,?,0,0,236[may fluoresce violet],0,?
COc1ccccc1N1CCN(C2CCCN(C(=O)Cn3cccn3)C2)CC1 (centres undefined),0,0,0,0,0,0
CCOC(=O)CNC(=O)c1cn(CC(C)C)c(=O)c2cc(OC)c(OC)cc12,?,0,0,247.8[may fluoresce violet],41.2[may fluoresce violet],?
SMILES,CIT2-GFP yeast,GASC-1 inh,LAP4-GFP MLPCN,MEP2-GFP yeast,RPL19A-GFP yeast,AGP1 TOR yeast
CC(=O)NCCc1nc2cc(NC(=O)c3cccs3)ccc2n1C,?,0,0,271[may fluoresce violet],0,0
Cc1cc(-c2csc3nc[nH]c(=S)c23)cc(C)c1C,0,0,0,185,0,0
CCOC(=O)C1=C(COC(=O)/C=C/c2cc(OC)c(OC)c(OC)c2)NC(=O)NC1C (centres undefined),0,0,0,0,0,0
Cc1c(NS(=O)(=O)CC23CCC(CC2=O)C3(C)C)c(=O)n(-c2ccccc2)n1C (centres undefined),?,0,0,205.2[may fluoresce violet],0,?
O=S(=O)(c1ccc(Oc2ccc(S(=O)(=O)N(CCO)CCO)cc2)cc1)N(CCO)CCO,0,0,0,0,0,0
Cc1ccc(-c2csc3nc4cc(C(=O)NC5CCC(O)CC5)ccc4c(=O)n23)cc1 (centres undefined),0,67,0,0,0,0
CC(=O)Nc1cccc(NC(=O)CSc2n[nH]c(-c3ccccc3)n2)c1,0,0,0,0,0,0
O=C(Cn1nc(-c2ccccc2)c2ccccc2c1=O)NCCN1CCOCC1,?,0,0,734[may fluoresce violet],42[may fluoresce violet],?
Cc1cccc(Sc2c(C=O)c3ccccc3n2C)c1,?,0,0,228[may fluoresce violet],0,?
COc1cc(OC)c(OC)cc1CNCc1ccco1,0,0,0,0,0,0
COc1ccc(OC)c(S(=O)(=O)NCc2nc3nc(C)cc(C)n3n2)c1,0,0,0,0,0,0
O=C(Nc1ccc(N2CCOCC2)cc1N1CCOCC1)c1ncoc1-c1cccc(F)c1,0,0,0,0,0,0
C[C@H](CO)N1C[C@H](C)[C@@H](CN(C)C(=O)NC2CCCCC2)Oc2ccc(NS(C)(=O)=O)cc2C1=O,0,0,0,-,0,0
N#Cc1ccc(OCC(=O)NNC(=S)NC(=O)C2CC2)cc1,0,0,0,0,0,0
C[C@]12C=CC(=O)C=C1CC[C@@H]1[C@@H]2[C@@H](O)C[C@@]2(C)[C@H]1CC[C@]2(O)C(=O)COC(=O)CCC(=O)O,?,-,0,346[may fluoresce violet],0,0
CC(C)(C)c1nnc(NC(=O)COc2ccc3c(c2)OCO3)s1,0,0,0,0,0,0
COc1ccc(-c2cc(C(=O)N3CCN(C(c4ccccc4)c4ccccc4)CC3)no2)cc1OC,0,0,0,0,0,0
O=C(NC1CCCC1)c1ccc(Cl)c(S(=O)(=O)N2CCOCC2)c1,?,0,0,636[may fluoresce violet],0,?
CC(=O)C1=C(C)Nc2ncnn2C1c1ccccc1OCc1ccccc1 (centres undefined),?,0,0,304[may fluoresce violet],46[may fluoresce violet],-
C[C@H](CO)N1C[C@H](C)[C@@H](CN(C)S(=O)(=O)c2ccc(F)cc2)Oc2c(NC(=O)CCC(F)(F)F)cccc2C1=O,-,0,-,-,-,-
Nc1nc2ccc(C(=O)NC3CCCCC3)cc2s1,0,0,0,0,0,0
O=c1[nH]ncn1-c1ccccc1C(F)(F)F,0,0,0,0,0,0
CC1CCc2c(C(=O)NCc3ccccn3)csc2C1 (centres undefined),0,0,0,0,0,0
